# Source: PubChem BioAssay (NCI)
# About 79,000 compounds went through this panel and 15% of them were active in at least one assay; those are over-represented in the sample as a whole. Values without a mark were called inactive. The source made the active and inactive calls. Cut-off read from the data, not from the text of the source: active = growth inhibition above about 70%; inactive = the rest.
# Legend:
# [1] = NCI Yeast Anticancer Drug Screen. Data for the rad50 strain (AID 155);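 note: 0% = growth of vehicle-only cultures of the same strain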; conditions: S. cerevisiae rad50 strain growth inhibition; at 50.0 µM; active compounds read high
# Summary of the method: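 Inhibition values express reduced yeast growth in compound-treated cultures relative to vehicle-treated controls.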
# [2] = NCI Yeast Anticancer Drug Screen. Data for the mec2-1 strain (AID 157); conditions: S. cerevisiae mec2-1 strain, at 50.0 µM, active compounds read high
# Summary of the method: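 Vehicle-treated cultures served as reference for growth inhibition of compound-exposed mec2-1 yeast.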
# [3] = NCI Yeast Anticancer Drug Screen. Data for the sgs1 mgt1 strain (AID 161);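 note: 0% = growth of cultures given vehicle only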; conditions: S. cerevisiae sgs1 mgt1 strain, at 50.0 µM, active compounds read high
# Summary of the method: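 Genetically altered yeast, compound exposure, growth inhibition relative to vehicle.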
# [4] = NCI Yeast Anticancer Drug Screen. Data for the cln2 rad14 strain (AID 165);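 note: 0% = growth equal to vehicle treated cultures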; conditions: S. cerevisiae cln2 rad14 strain, at 50.0 µM, active compounds read high
# Summary of the method: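 Each compound was tested on cln2 rad14 yeast. Inhibition of growth was calculated against vehicle-exposed controls.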
# [5] = NCI Yeast Anticancer Drug Screen. Data for the bub3 strain (AID 167); conditions: S. cerevisiae bub3 mutant strain, at 50.0 µM, active compounds read high
# Summary of the method: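 Steps: expose the mutant yeast strain to compound; grow alongside vehicle-treated cultures; measure growth; express inhibition against the vehicle cultures.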
# [6] = NCI Yeast Anticancer Drug Screen. Data for the mlh1 rad18 strain (AID 175); conditions: S. cerevisiae mlh1 rad18 strain growth inhibition; at 50.0 µM; active compounds read high
# Summary of the method: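 Vehicle-treated cultures served as the reference for growth inhibition in a yeast strain carrying DNA damage repair alterations exposed to each compound.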
Structure (SMILES),growth inhibition [1],growth inhibition [2],growth inhibition [3],growth inhibition [4],growth inhibition [5],growth inhibition [6]
C/C(=N\O)C(CN1CCCCC1)C(c1ccccc1)c1c(O)c2ccccc2oc1=O (stereo unspecified),17.9%,2.05%,24.6%,28.6%,21.4%,26.9%
c1ccc(CCN2CCCCC2)cc1,23.2%,-4.6%,10.4%,-2.45%,-14.5%,33.9%
COc1cc2c(cc1OC)C13CCN4CC5=CCOC6CC(=O)N2C1C6C5CC43O (stereo unspecified),-13.9%,-30.9%,-8.05%,8.55%,-4.2%,-47.4%
C1C2CC3C1C1CN3C21 (stereo unspecified),16.9%,2.65%,5.45%,-28%,-8.8%,12.2%
CN(N=O)C(=O)ON1C(=O)CCC1=O,9.65%,7.55%,11.3%,12.4%,18.8%,8.75%
Nc1ccc(C(=O)N/N=C/c2ccc(N(CCBr)CCBr)cc2)cc1,42.9%,22.4%,25.5%,1.95%,5.3%,54.2%
COc1cc(CC(N)c2ccccc2)ccc1O (stereo unspecified),-7.65%,2.45%,11.8%,-20.8%,2.1%,-18.8%
c1ccc(N=PNc2ccccc2)cc1 (stereo unspecified),-4.7%,-6.25%,-9.5%,-51.6%,23%,-13.3%
NC(=O)Nc1ccc([As](O)O)cc1,11.3%,-2.4%,-0.45%,11.8%,-20%,15%
Nc1cc([N+](=O)[O-])cc([N+](=O)[O-])c1,-6.6%,-9.3%,30.1%,4.9%,2.5%,41.3%
CC(C)=CC1CC(=[N+]=[N-])C(=O)C1(C)C (stereo unspecified),33.5%,7.1%,17%,16.9%,4.05%,28.6%
O=C(Nc1c(O)[nH]c(=S)[nH]c1=O)c1ccccn1,6.95%,-14.7%,-3.75%,1.7%,-8.3%,-8.3%
CCCCCCCC(N)CC(=O)O (stereo unspecified),-24.2%,-44.2%,-15.8%,-0.7%,-36.6%,-8.05%
CCOP(=O)(OCC)/C(C#N)=C/c1cccs1,0.5%,-35.2%,-15.2%,-15.8%,-41.8%,-13.7%
[CH3][Sb]([CH3])([CH3])([I])[I],20.4%,-14.1%,0.15%,-12.7%,-0.2%,1.25%
C#CC(=O)[O][Sn]([c]1ccccc1)([c]1ccccc1)[c]1ccccc1,99% (active),99.1% (active),99.3% (active),99.2% (active),98.9% (active),99% (active)
O=C1C(NCC(O)CO)=C(N2CC2)C(=O)C(NCC(O)CO)=C1N1CC1 (stereo unspecified),-0.05%,7%,1.15%,4.55%,8.8%,25.6%
O=C(O)c1ccc([N+](=O)[O-])c([N+](=O)[O-])c1,22.2%,4.95%,32.9%,7.05%,10%,24.6%
C=CC1CN2CCC1CC2C(O)c1ccnc2ccccc12 (stereo unspecified),11.9%,-3.7%,5.95%,10.9%,20.1%,4.1%
NC(=O)C(N)C(F)c1ccccc1 (stereo unspecified),-11.4%,2.85%,-16.4%,-13.6%,-11.7%,16.8%
CCN(CC)CCN(CC)CC.CCN(CC)CCN(CC)CC.[Cu+2].[Cu+2].[O-][Cl+3]([O-])([O-])[O-].[OH3+].[OH3+],-2.85%,1.85%,-0.35%,16.1%,12.6%,15.7%

Structure (SMILES),growth inhibition [1],growth inhibition [2],growth inhibition [3],growth inhibition [4],growth inhibition [5],growth inhibition [6]
OCCC[n+]1cccc2ccccc21,-11.2%,9.25%,1.1%,-41.6%,0.95%,-1.7%
S=C(N=Nc1ccccc1)NNc1ccccc1.[Cu+2],-17.4%,-28.8%,-30%,1.8%,5.75%,-15.2%
C=C[CH2][Sn]([Br])([c]1ccccc1)[c]1ccccc1,99.3% (active),99.2% (active),99.2% (active),98.8% (active),98.8% (active),99.3% (active)
CCOP(=O)(OCC)C(C)(C)OC(=O)NC#N,-24.2%,-63.5%,-36.2%,-8.85%,-13.6%,-28.8%
CCOC12CC3C4=CCOC5CC(=O)N6c7ccccc7C1(CCN2C4)C6C53 (stereo unspecified),15.8%,-39.2%,-9.45%,18.9%,9.05%,-1.2%
O=C1C(Br)=CC2(C=C1Br)CCN=c1c(O)c3c(c(O)c12)=NC=N3,27.3%,15.7%,20.5%,19.1%,12.7%,-9.4%
CCC(Br)(CC)C(=O)NC(N)=O,13.1%,-23.8%,-13.9%,-16.4%,-10.8%,-6.05%
O=NNc1cncc(NN=O)n1,-37.9%,1.1%,-2.8%,-14.9%,-4.95%,3.75%
C[CH2][Sn]([I])([CH2]C)[CH2]C,96% (active),98% (active),97.1% (active),98.3% (active),98.1% (active),98.5% (active)
O=C1C(F)=C(F)C(=O)C(F)=C1F,16.2%,-4.75%,8.35%,-2.85%,21.5%,-1.7%
Clc1cccc2ccccc12,7.8%,-12.2%,0.1%,14.1%,3.4%,16.1%
CCC(=O)[O-].CCC(=O)[O-].N.N.N.N.[Co+3].[O-][Cl+3]([O-])([O-])[O-],-9.55%,-1.6%,-9.1%,17.9%,2.05%,-12.2%
CC(C(=O)c1ccccc1)N(C)Cc1ccccc1 (stereo unspecified),-27.4%,-2.05%,6.75%,-36.7%,42.5%,17.1%
O=C(N/N=C/c1cc(Cl)cc(Cl)c1[O-])c1ccccc1O.O=C(N/N=C/c1cc(Cl)cc(Cl)c1[O-])c1ccccc1O.[Cu+2],-6.05%,-16.2%,-17.8%,-38.2%,-12.7%,12.3%
CCOP(=O)(OCC)SC=C(Cl)Cl,-12.9%,5.5%,2.1%,-10.6%,5%,6.15%
C#CCn1c(I)cc2c(c1=O)COC(=O)[C@]2(O)CC,0.95%,-3.3%,19.6%,-5.4%,6.35%,-31.8%
CCC1(CCO)C(=O)NC(=O)NC1=O,-1.6%,-48.9%,-0.4%,-12.2%,-14.8%,-2.7%
CN(C)CC#CCN(C)C,28.1%,5%,-1%,-10.8%,0.45%,7.2%
COc1cc(C)c(C(CC(=O)O)CC(=O)N(CCCl)CCCl)cc1C(C)C (stereo unspecified),60.4%,4.3%,20.1%,28.2%,4.5%,57.6%
CCOC(=N)N1[C@H](C)[C@@H]1C,43.1%,-42.2%,-42.1%,-19%,-43.1%,-6.95%
